Data on 100 compounds can be found in PubChem BioAssay AID686978 (National Center for Advancing Translational Sciences (NCATS), 2013).

Structures are written as SMILES. The whole screen tested about 420,000 compounds, of which about 64,000 (15%) were called active. Not shown: some 27% with an inconclusive outcome. The call rests on the fitted dose curve; in most records, active means well fitted inhibition curve with a large enough effect; inconclusive means small, poorly fitted or top-dose-only effect; inactive means flat fitted curve, though single readings scatter. A selection follows. Where a call stands in place of a potency, no number is given.
Potency means the concentration at half of the fitted maximal effect.

The assay in a line: qHTS for Inhibitors of human tyrosyl-DNA phosphodiesterase 1 (TDP1): qHTS in cells in absence of CPT. Further: nearly all actives have a fitted effect of over 55% in size. To be noted: DT40 Tdp1-/- hTDP1 cells, no CPT, ATP luminescence, 48 h; activity change, negative = growth inhibition: at 46.2 µM (top of the series). Put shortly: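 Chicken DT40 Tdp1-/- cells stably complemented with human TDP1 were seeded at 400 cells/well with DMSO in place of 20 nM camptothecin. After compound pinning, cells grew at least 48 hr at 37 °C; viability read by CellTiter-Glo luminescence.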
In general terms: Quantitative high-throughput screening tests each substance at several concentrations.
Take `CCOc1ccc(NC(=O)C(=O)NCCc2csc3nc(-c4ccccc4F)nn23)cc1`: the Potency result was “inactive”.
For `COc1cc(CN2CCCN(C)CC2)c([N+](=O)[O-])cc1OC`, the Potency result is “inactive”.
For `CCOc1cc(NS(=O)(=O)c2ccc(OC)cc2)c(OCC)cc1NC(C)=O`, the Potency entry is “inactive”.
On to `Cc1c(NC(=O)CSc2nnc(-c3cccnc3)n2N)c(=O)n(-c2ccccc2)n1C`, for which the Potency entry was “inactive”.
The result for `O=C(O)c1cc([N+](=O)[O-])c(Nc2cccc3ccccc23)c([N+](=O)[O-])c1` reads “inactive”; that for `Cc1ccc(N(C(=O)c2sc(C)nc2C)C(C(=O)NC(C)(C)C)c2ccncc2)cc1` (stereo not given), “inactive”.
The result for `COc1ccc(C(=O)COC(=O)c2c(C)noc2C)cc1Cl` reads “inactive”; that for `CCn1cc(C(=O)N(C)Cc2ccccc2)c(=O)c2cc(S(=O)(=O)N3CCCCCC3)ccc21`, “inactive”; that for `Cc1cc(NC(=O)CC(C)C)cc(-c2nc3ncccc3o2)c1O`, “inactive”.
Regarding `COc1ccc(C(C[N+](=O)[O-])n2nc(C)cc2C)cc1` (stereo not given), the Potency was 6.51 µM (active).
Regarding `Cc1cc(C(=O)CSc2nc(N)cc(=O)[nH]2)c(C)n1CCc1ccc(Cl)cc1`, the Potency was 16.4 µM (active).
As for `S=c1[nH]nc(-c2ccco2)n1/N=C/c1ccc(Br)s1`, the Potency entry is “inactive”.
Regarding `Cc1ccc(CNC(=O)c2ccc(CS(=O)Cc3cccc(Cl)c3)o2)cc1` (stereo not given), the Potency result is “inactive”.
The result for `COc1ccc(OC)c(/C=N/NC(=O)CSc2nnc(C)n2-c2ccccc2)c1` reads “inactive”.
For the compound `O=C(O)c1ccccc1CSc1nc2ccccc2s1`, the Potency entry was “inactive”.
`COc1ccc(CN2CCOC2=O)cc1OC`: the Potency entry is “inactive”.
The same measure for `Cc1ccc(S(=O)(=O)N(C)c2ccc(OCC(=O)OCC(=O)N(CC#N)c3ccccc3)cc2)cc1`: “inactive”; for `CN(C)S(=O)(=O)c1ccc(N2CCCC2)c(C(=O)Nc2cccc(F)c2)c1`: “inactive”.
The same measure for `O=C(c1cccc(Cl)c1)N1CCN(Cc2ccccc2)CC1`: “inactive”; for `CN(C)NC(=O)c1csnc1-c1c(Cl)cccc1Cl`: “inactive”.
The same measure for `CC(C)(C)OC(=O)C[C@@H]1C/C=C\C[C@@H](CC(=O)N[C@H](CO)Cc2ccccc2)C(=O)NC[C@@H](c2ccccc2)OC1=O`: 20.6 µM (active); for `CN(C)c1ccc(C=NCCc2ccc(S(N)(=O)=O)cc2)cc1`: “inactive”; for `Cc1ccc(C)n1-c1ccncc1`: “inactive”.
Regarding `N=c1ccn(CC(=O)NC(N)=O)c2ccccc12`, the Potency result was “inactive”.
As to `COc1ccccc1N1CCN(C(=O)c2cc(=O)c3cc(C)ccc3o2)CC1`, the Potency is 23.1 µM (active).
Turning to `COc1ccc2c(c1)CCc1c(C(=O)Nc3c(C)n(C)n(-c4ccccc4)c3=O)noc1-2`, the Potency result was “inactive”.
Consider `COc1cc(NC(=O)Cn2c(=O)n(Cc3ccco3)c(=O)c3oc4ccccc4c32)cc(OC)c1`, for which the Potency entry was “inactive”.
The same measure for `N#Cc1c(NCCO)ccc([N+](=O)[O-])c1NCCO`: “inactive”; for `CCc1ccc(N2CC(C(=O)N3CCCCCC3)CC2=O)cc1` (stereo not given): “inactive”; for `O=C(NCN1CCN(CCO)CC1)c1cnccn1`: “inactive”.
Turning to `CC(=O)N1C(=O)C2(Nc3ccccc3N2)c2ccccc21`, the Potency entry is “inactive”.
As for `O=C(CN1C(=O)NC2(CCCCCC2)C1=O)Nc1ccc([N+](=O)[O-])cc1`, the Potency was 18.4 µM (active).
The result for `CCOC(=O)N1CCN(S(=O)(=O)c2ccc(OC)cc2)CC1` reads “inactive”; that for `CCc1ccccc1NC(=O)Cn1c(=O)n(-c2cccc(C)c2)c(=O)c2c1c1cc(OC)ccc1n2C`, 2.06 µM (active); that for `C/C(=N\NC(=O)c1ccccc1C)c1ccc(N2CCOCC2)cc1`, “inactive”.
On to `O=c1oc2ccccc2cc1-c1cn(-c2ccccc2)c(=S)[nH]1`, for which the Potency was 3.26 µM (active).
Turning to `CC(=O)Nc1ccc(S(=O)(=O)Nc2ccc(N3CCOCC3)c(F)c2)cc1`, the Potency entry was “inactive”.
The same measure for `CCS(=O)(=O)C1=NSC2=NC(=O)/C(=C\c3cc(C)n(-c4cccc(OC)c4)c3C)C(=N)N21`: “inactive”.
On to `O=C(COc1ccccc1F)NNC(=O)c1ccc(N2CCCCC2)c([N+](=O)[O-])c1`, for which the Potency result is “inactive”.
As for `Cc1ccc(Cl)cc1N1CCN(C(=O)c2cn(C)c3ccc(S(=O)(=O)N(C)C4CCCCC4)cc3c2=O)CC1`, the Potency entry was “inactive”.
As to `NC(=O)c1ccsc1NC(=O)COC(=O)COc1ccc(C=O)cc1`, the Potency result is “inactive”.
The same measure for `COCC(=O)Nc1nnc(COc2ccccc2)s1`: “inactive”.
With `COc1cc2c(cc1OC)C(COc1ccc(F)cc1)N(C(=O)c1ccccc1F)CC2` (stereo not given), the Potency was 16.4 µM (active).
The same measure for `C/C(=N\N)c1c(-c2ccccc2)c2cc(Br)ccc2[nH]c1=O`: “inactive”.
The same measure for `COc1cc([N+](=O)[O-])cc([N+](=O)[O-])c1NC(=O)N1CCOCC1`: “inactive”.
On to `CC(C)=CCc1ccc(O)c(=O)cc1C(C)C`, for which the Potency is 20.6 µM (active).
In the case of `COc1ccccc1C(=O)Nn1cnnc1`, the Potency entry was “inactive”.
The result for `O=S1(=O)CC/C(=N\Nc2ccc(F)cc2)c2ccsc21` reads “inactive”; that for `Brc1ccc(-c2n(-c3ccccn3)c3ccccc3[n+]2-c2ccccn2)cc1`, 13 µM (active); that for `COCc1cc(C)n(CC(=O)NCC2CCCO2)c(=O)c1C#N` (stereo not given), “inactive”.
The result for `CCC(C)C(NC(=O)C1CCC(=O)N1C(=O)OCc1ccccc1)C(=O)NC(C(=O)N1CCCC1C(N)=O)C(C)CC` (stereo not given) reads “inactive”; that for `Cc1nc(N)nc(SCc2ccc([N+](=O)[O-])cc2)c1N`, 25.9 µM (active); that for `CC(C)CN(CC(C)C)CC(O)CN(c1ccccc1)S(=O)(=O)c1ccccc1[N+](=O)[O-]` (stereo not given), 23.1 µM (active).
The same measure for `O=c1[nH]c(NCCO)nnc1Cc1ccc(Cl)cc1`: “inactive”; for `CCOc1ccc(S(=O)(=O)NCc2ccc3c(c2)OCO3)cc1C`: “inactive”.
As to `O=C(NCc1ccccn1)c1cc(-c2ccccc2Cl)on1`, the Potency result is “inactive”.
As to `Cc1c(C)c2ccc(OCC(=O)N3CCN(c4cccc(Cl)c4)CC3)cc2oc1=O`, the Potency was 10.3 µM (active).
For `CC1(c2ccccc2)NC(=O)N(CC(=O)N2CC(=O)Nc3ccccc32)C1=O` (stereo not given), the Potency result was “inactive”.
The result for `COc1ccc(OC)c(NC(=O)CN2CCN(C(=O)c3ccco3)CC2)c1` reads “inactive”.
The same measure for `N=c1c2c3c(sc2ncn1N)CCCC3`: “inactive”; for `CC(C)CC[n+]1ccn(C2=C([O-])c3ccccc3C(=O)/C2=N\S(=O)(=O)c2ccccc2)c1`: 10.3 µM (active); for `Cc1cn(C2OC[C@@H](O)[C@@H]2CO)c(=O)[nH]c1=O` (stereo not given in full): “inactive”.
The result for `Oc1ccc(-n2nnnc2SCc2c(F)cccc2Cl)cc1` reads “inactive”; that for `COc1cccc(-c2ccc(C#N)c(SCC(=O)NCCc3ccc(Cl)cc3)n2)c1`, “inactive”; that for `CCCCNC(=O)CSc1nccn1Cc1ccccc1`, “inactive”.
On to `COc1ccc(Cl)cc1N(CC(=O)N1CCCCC1)S(C)(=O)=O`, for which the Potency entry is “inactive”.
With `CCOc1ccc(CCNC(=O)c2c(C)oc3ncn(C)c(=O)c23)cc1`, the Potency result is “inactive”.
As to `COc1ccc(-n2nc(C(=O)NCC(=O)N3CCCCCC3)c3ccccc3c2=O)cc1Cl`, the Potency was 23.1 µM (active).
The same measure for `CCCc1nnc(NC(=O)CN2C(=O)c3ccccc3S2(=O)=O)s1`: “inactive”; for `CNc1nnc(-c2ccco2)s1`: “inactive”; for `CN(C)S(=O)(=O)c1ccc(N2CCCC2=O)c([N+](=O)[O-])c1`: “inactive”.
Take `C/C(=N\NC(=S)NCc1ccccc1)c1ccc(Cl)cc1`: the Potency is 18.4 µM (active).
The result for `CCSc1nc(C)nc2c1oc1ccccc12` reads “inactive”; that for `N#Cc1ccsc1NC(=O)CN1CCCCC1`, “inactive”.
The result for `COc1ccc(NS(=O)(=O)c2ccc(NC(=O)c3ccc(N(C)S(C)(=O)=O)cc3)cc2)cc1` reads 8.2 µM (active); that for `CCC(CC)C(=O)Nc1cccc(C(=O)N2CCCC2)c1`, “inactive”.
The same measure for `O=C(CN1C(=O)NC2(CCOc3ccccc32)C1=O)Nc1cccc([N+](=O)[O-])c1` (stereo not given): 20.6 µM (active); for `COc1c(F)c(F)c(-c2csc(N)n2)c(F)c1F`: “inactive”; for `CC(=O)NCCC(=O)Nc1nc(C)c(Cc2ccc3c(c2)OCO3)s1`: “inactive”.
Consider `Cc1cccc(NC(=O)CSc2nc3c(c(=O)[nH]2)CCC3)c1C`, for which the Potency entry was “inactive”.
`Cc1ccc(Cl)cc1N(C)C(=O)C1CCCN(c2ncnc3onc(-c4ccc(F)cc4)c23)C1` (stereo not given): the Potency was 4.11 µM (active).
The same measure for `Cc1ccc(S(=O)(=O)NCC(=O)N(CC(=O)NCC2CCCO2)c2cccc(F)c2)cc1` (stereo not given): “inactive”.
The result for `CCCOc1ccc(/C=N/NC(=O)C2CC2)c(OCCC)c1` reads “inactive”; that for `COC(=O)c1cc2nc(-c3ccccc3)cc(C(F)(F)F)n2n1`, “inactive”; that for `O=C(c1cccs1)N1CCN(C(=O)N2CCOCC2)CC1`, “inactive”.
In the case of `Cc1cc(C)c(S(=O)(=O)Nc2c(C)n(C)n(-c3ccccc3)c2=O)cc1[N+](=O)[O-]`, the Potency entry is “inactive”.
With `CC(=O)OC(C(=O)NC1CCCCC1)c1ccccc1` (stereo not given), the Potency result is “inactive”.
For `Cc1ccc(C)c(NC(=O)C2CCCN(S(=O)(=O)c3cn(C)cn3)C2)c1` (stereo not given), the Potency result was “inactive”.
The same measure for `COc1ccc2nc(N3CCCC(O)C3)c(C#N)cc2c1` (stereo not given): “inactive”.
The result for `CCOC(=O)N1CCN(C(=O)C(=O)Nc2sc3c(c2C#N)CC(C)(C)OC3)CC1` reads “inactive”.
`O=C(CN1C(=O)COc2ccccc21)Nc1ccc(F)cc1`: the Potency result was “inactive”.
`O=C(CSCc1ccccc1)Nc1ccccc1`: the Potency result was “inactive”.
The same measure for `CC(=O)N=c1ncn(CC(COC(C)=O)OC(C)=O)c2nc[nH]c12` (stereo not given): “inactive”; for `O=[N+]([O-])c1cccc(/C([O-])=C(/C(=S)Nc2ccccc2F)[n+]2ccccc2)c1`: “inactive”.
The same measure for `COc1cc(NS(=O)(=O)c2ccc3c(c2)OCC(C(=O)N2CCCC2)O3)cc(OC)c1` (stereo not given): 20.6 µM (active).
The result for `CC(C)C(C(=O)NCc1ccco1)N(CC1CCCO1)C(=O)CNS(=O)(=O)c1ccc(F)cc1` (stereo not given) reads “inactive”; that for `Cc1cc(N(C)C)cc(C)[n+]1[O-]`, “inactive”.
Regarding `COc1ccc2c(c1)C(=C(C#N)C#N)C(=O)N2CCc1ccccc1`, the Potency is 14.6 µM (active).
For `NC(=O)C1CCN(C(=O)c2ccc3c(=O)n(Cc4cccc(Br)c4)c(=S)[nH]c3c2)CC1`, the Potency result was “inactive”.
Take `COc1cccc(COC(=O)C2CCN(S(=O)(=O)c3cccs3)CC2)c1OC`: the Potency entry was “inactive”.
